Columns and labels:
Experiment in all cases: PBM binding z-score (relative to random genomic background probes); higher = stronger binding; sequences stand for … in GC…GCGATTGACAGCGTAGAATGAAGG
[1] = system: FXR:RXRa (NR concentration 270 nM, RXRa partner concentration 90 nM)
In short: (§1)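 Binding z-scores were set against random background probes. The data came from custom Agilent 4×180K protein-binding microarrays carrying double-stranded probes with 34-nt variable regions, incubated 1 h with ligand-free nuclear receptor dimers. Partner-specific antibodies detected binding, and scanned fluorescence was regression-normalized.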

[2] = system: LXRa:RXRa (NR concentration 270 nM, RXRa partner concentration 90 nM)
In short: as §1

[3] = system: LXRa homodimer (NR concentration 270 nM)
In short: as §1

[4] = system: LXRb:RXRa (NR concentration 270 nM, RXRa partner concentration 90 nM)
In short: as §1

[5] = system: LXRb homodimer (NR concentration 270 nM)
In short: as §1

[6] = system: PPARa:RXRa (NR concentration 270 nM, RXRa partner concentration 90 nM)
In short: as §1

[7] = system: PPARg:RXRa (NR concentration 180 nM, RXRa partner concentration 90 nM)
In short: as §1

[8] = system: PPARg:RXRa 270nM:90nM, anti-RXR (NR concentration 270 nM, RXRa partner concentration 90 nM)
In short: as §1

[9] = system: PPARg:RXRa 30nM:10nM, anti-RXR (NR concentration 30 nM, RXRa partner concentration 10 nM)
In short: as §1

[10] = system: PPARg:RXRa 90nM:30nM, anti-RXR (NR concentration 90 nM, RXRa partner concentration 30 nM)
In short: as §1

[11] = system: PPARg:RXRa DBDmut IVT, anti-RXR (DBD mutation: RXRa K156A/R161A, NR concentration 270 nM, RXRa partner concentration 90 nM)
In short: as §1

[12] = system: PPARg:RXRa IVT, anti-PPARg (NR concentration 270 nM, RXRa partner concentration 90 nM)
In short: as §1

[13] = system: PPARg DBDmut:RXRa IVT, anti-PPARg (DBD mutation: PPARg1 K132A/R137A, NR concentration 270 nM, RXRa partner concentration 90 nM)
In short: as §1

[14] = system: PPARg DBDmut IVT, anti-PPARg (DBD mutation: PPARg1 K132A/R137A, NR concentration 270 nM)
In short: as §1

[15] = system: PPARg homodimer (NR concentration 180 nM)
In short: as §1

[16] = system: PXR:RXRa (NR concentration 270 nM, RXRa partner concentration 90 nM)
In short: as §1

[17] = system: PXR homodimer (NR concentration 270 nM)
In short: as §1

[18] = system: RARa:RXR (NR concentration 270 nM, RXRa partner concentration 90 nM)
In short: as §1

[19] = system: RARa homodimer (NR concentration 270 nM)
In short: as §1

[20] = system: RARb:RXRa (NR concentration 270 nM, RXRa partner concentration 90 nM)
In short: as §1

Sequence	PBM binding z-score [1]	PBM binding z-score [2]	PBM binding z-score [3]	PBM binding z-score [4]	PBM binding z-score [5]	PBM binding z-score [6]	PBM binding z-score [7]	PBM binding z-score [8]	PBM binding z-score [9]	PBM binding z-score [10]	PBM binding z-score [11]	PBM binding z-score [12]	PBM binding z-score [13]	PBM binding z-score [14]	PBM binding z-score [15]	PBM binding z-score [16]	PBM binding z-score [17]	PBM binding z-score [18]	PBM binding z-score [19]	PBM binding z-score [20]
AACACAGGGTCATCGTAGGCCAGAGTACGCACAG	7.22	6.21	1.53	4.44	0.922	5.84	5.85	5.7	1.96	4.21	2.2	3.46	1.2	0.514	2.34	4.91	0.707	4.91	0.823	4.3
ACTAGCAGGCCAAGGGTCATTCAAGATTAGTCCG	3.35	3.46	1.07	3.3	-0.0105	4.72	7.69	7.28	5.9	7.5	0.965	3.72	0.143	-0.155	1.76	3.83	0.144	4.26	0.503	3.41
AGAATGAGGTTATTAAGATCAGGAAATTGCGGTC	1.33	1.7	0.37	1.3	-0.00704	2.59	1.63	1.8	0.356	1.47	2.71	2.49	1.18	0.481	0.657	1.3	0.566	1.3	0.579	1.42
CCAGACAGGTGAGAAGATAACTCAGCCTCGATTA	0.0426	0.15	-0.0638	-0.14	-0.471	-0.179	0.576	-0.087	-0.116	0.155	0.896	0.216	-0.0942	-0.455	0.364	0.081	0.476	0.117	0.792	0.241
AGTCAAAGTTCACTAGGTACCGTAAGATTCAGCT	4.67	5.23	3.18	3.05	0.945	4.23	5.85	6.01	2.8	5.22	1.61	3.48	1.07	0.221	2.63	4.09	3.98	2.9	1.09	4.74
CGAACTAGGACAAGGACAGTGAATCTCCGCACGC	0.182	-0.241	-0.152	-0.655	-0.538	0.455	1.22	0.612	-0.234	0.216	5.04	3.15	0.0656	0.471	0.000634	-0.249	-0.177	0.0939	-0.389	0.708
TCTATTAGTGGAAGGGCAACCGACGAGTCCGTTT	0.67	0.688	0.218	0.807	0.57	0.716	0.0931	1.91	3.26	2.56	2.03	0.68	0.155	-0.147	0.597	0.698	0.821	0.778	0.46	1.59
GGAACGAGGACATTCGAGTTGATAGCATGGCGAT	0.116	-0.183	-0.644	-0.72	-0.703	-0.304	0.664	-0.0182	-0.118	-0.155	0.421	0.192	-0.159	-0.578	-0.204	0.468	0.409	0.177	-0.136	0.344
TCTGCTCGGTCAGTTGGTCAGCTAACGAGCTGCC	-0.211	-0.247	-0.549	-0.506	0.134	-0.00259	-1.22	0.38	0.881	0.52	0.685	0.74	-0.215	0.0745	-0.826	-0.447	-1.11	-0.352	-1.55	1.73
CGTACAAGGTCAATGCTAGGTCAGTGAAAGCATT	7.34	6	2.7	4.55	1.54	5.5	5.12	5.6	2.08	4.22	4.05	4.92	0.909	0.378	5.84	5.07	2.03	6.46	2.18	5.33
GCTGCTAGGTCAGGTTGGTCCGCTAACGGGTACG	1.45	0.788	-0.309	0.439	0.221	1.46	0.195	0.764	-0.421	0.25	2.43	2.33	-0.695	-0.237	0.526	0.421	-0.826	0.786	-0.467	3.27
ACAGACAGGTGCTGAAGGTAACTCAGGCTATCAT	-0.388	-0.633	-0.46	-0.677	-0.731	-0.462	0.398	-0.189	-0.203	-0.342	-0.133	-0.503	-0.162	0.258	-0.279	-0.445	-0.113	-0.341	-0.406	-0.476
CCGACTGGGGCAAGGGTACCATAACGCACAGCCA	-0.555	-0.391	-0.264	-0.192	-1.39	1.5	4.24	4.92	2.6	4.6	2.26	3.6	0.123	-0.113	0.601	-0.478	-0.439	-0.197	-0.395	0.933
CCGACTGGTGCAAAGGTTACCATACTCAGTACGA	0.595	1.59	0.244	1.89	-0.483	3.86	6.69	6.67	4.73	6.75	0.299	2.67	0.0281	-0.547	1.18	2.07	-0.109	2.87	0.34	1.96
GCTGCTACGTCAACTGATGGTCAGCTAAAGCTCG	-0.601	-0.63	-0.84	-0.799	-1.1	-0.483	-0.201	-0.736	-0.808	-0.829	-0.232	-0.749	-0.632	-1.06	-1.02	-0.736	-1.23	-0.62	-1.34	-0.291

Reference: the supplement of paper PMC6555819
